# Columns and labels:
# Experiment in all cases: thermal shift delta Tm vs DMSO control; higher = stronger stabilization (binding)
# Conditions in all cases: 12.5 µM; protein concentration 2 µM
# LOC_OS01G01410-cb001 = tested on: LOC_OS01G01410-cb001
# How it was run: (§1)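 Purified, E. coli-expressed rice kinase domain constructs were tested by differential scanning fluorimetry in 96-well plates: 19.5 μl of 2 μM kinase in 100 mM potassium phosphate pH 7.5, 150 mM NaCl, 10% glycerol, 5 × SYPRO Orange, plus compound in DMSO. Fluorescence was read from 25°C to 95°C at 0.05°C/s. Melting temperatures came from Boltzmann fits, and the shift is the triplicate mean relative to protein with DMSO alone.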
# LOC_OS01G02750-cb003 = tested on: LOC_OS01G02750-cb003
# How it was run: as §1
# LOC_OS01G10900-cb004 = tested on: LOC_OS01G10900-cb004
# How it was run: as §1
# LOC_OS01G13800-cb001 = tested on: LOC_OS01G13800-cb001
# How it was run: as §1
# LOC_OS01G14860-cb001 = tested on: LOC_OS01G14860-cb001
# How it was run: as §1
# LOC_OS01G21960-cb002 = tested on: LOC_OS01G21960-cb002
# How it was run: as §1
# LOC_OS01G39600-cb002 = tested on: LOC_OS01G39600-cb002
# How it was run: as §1
# LOC_OS01G48390-cb002 = tested on: LOC_OS01G48390-cb002
# How it was run: as §1
# LOC_OS01G51400-cb002 = tested on: LOC_OS01G51400-cb002
# How it was run: as §1
# LOC_OS01G52050-cb004 = tested on: T1, LOC_OS01G52050-cb004
# T1 sequence (whole entry): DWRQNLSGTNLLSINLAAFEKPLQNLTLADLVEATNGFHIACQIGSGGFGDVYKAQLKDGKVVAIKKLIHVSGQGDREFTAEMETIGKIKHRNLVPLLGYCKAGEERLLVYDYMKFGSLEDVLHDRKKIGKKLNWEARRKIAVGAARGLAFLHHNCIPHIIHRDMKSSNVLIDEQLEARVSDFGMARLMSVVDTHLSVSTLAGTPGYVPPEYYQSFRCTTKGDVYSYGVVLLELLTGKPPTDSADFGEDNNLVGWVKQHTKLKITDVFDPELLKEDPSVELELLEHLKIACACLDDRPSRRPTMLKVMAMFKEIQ
# How it was run: as §1
SMILES,thermal shift delta Tm (LOC_OS01G01410-cb001),thermal shift delta Tm (LOC_OS01G02750-cb003),thermal shift delta Tm (LOC_OS01G10900-cb004),thermal shift delta Tm (LOC_OS01G13800-cb001),thermal shift delta Tm (LOC_OS01G14860-cb001),thermal shift delta Tm (LOC_OS01G21960-cb002),thermal shift delta Tm (LOC_OS01G39600-cb002),thermal shift delta Tm (LOC_OS01G48390-cb002),thermal shift delta Tm (LOC_OS01G51400-cb002),thermal shift delta Tm (LOC_OS01G52050-cb004)
CN(C)C/C=C/C(=O)Nc1cc2c(Nc3ccc(F)c(Cl)c3)ncnc2cc1O[C@H]1CCOC1 [Afatinib (BIBW2992) Dimaleate],0.1 °C,2.11 °C,5.05 °C,0.72 °C,3.86 °C,1.14 °C,1.17 °C,2.48 °C,0.14 °C,1.67 °C
Cc1ccc2nc(NCCN)c3ncc(C)n3c2c1,0.42 °C,0.41 °C,1.16 °C,0.4 °C,0.19 °C,0.57 °C,-0.24 °C,1.79 °C,0.09 °C,0.5 °C
Cc1ccc(Nc2nccc(N(C)c3ccc4c(C)n(C)nc4c3)n2)cc1S(N)(=O)=O,2.81 °C,0.47 °C,1.7 °C,0.62 °C,1.21 °C,1.29 °C,1.56 °C,4.66 °C,0.3 °C,0.89 °C
COc1ccc(/C=C/C(=O)C2(C(=O)/C=C/c3ccc(OC)c(OC)c3)CCCCC2)cc1OC,0.52 °C,0.5 °C,1.18 °C,0.16 °C,0.18 °C,0.55 °C,0.02 °C,0.51 °C,0.07 °C,0.63 °C
CC(C)(C)Cn1c(N)nc2ccc(-c3[nH]c(C(C)(C)C)nc3-c3ccc(F)cc3)nc21,0.51 °C,-0.68 °C,0 °C,-0.49 °C,-0.02 °C,-0.11 °C,-0.5 °C,1.19 °C,-0.1 °C,-0.09 °C
NC(=O)c1cnc(N[C@@H]2CCCC[C@@H]2N)nc1Nc1cccc(-n2nccn2)c1,0.52 °C,0.79 °C,-0.04 °C,-0.14 °C,3.33 °C,1.47 °C,0.85 °C,0.37 °C,1.02 °C,5.03 °C
Cc1cc(C(C)Nc2ccccc2)c2nc(N3CCOCC3)cc(=O)n2c1 (stereo not given),1.33 °C,-0.12 °C,0.5 °C,0.23 °C,1.25 °C,0.01 °C,0.8 °C,1.36 °C,0.16 °C,0.56 °C
CN1C(=O)[C@@H](NC(=O)c2n[nH]c(Cc3ccccc3)n2)COc2ccccc21,0.8 °C,1.65 °C,0.07 °C,0.83 °C,0.52 °C,0.05 °C,0.62 °C,0.43 °C,0.45 °C,2.47 °C
O=C(NOC[C@H](O)CO)c1ccc(F)c(F)c1Nc1ccc(I)cc1F,1.23 °C,0.99 °C,0.49 °C,0.45 °C,0.5 °C,0.89 °C,0.66 °C,0.89 °C,0.22 °C,0.59 °C
Cc1ccc(NC(=O)c2ccc(CN3CCN(C)CC3)cc2)cc1Nc1nc(-c2cccnc2)cs1 [Masitinib (AB1010)],1.11 °C,0.48 °C,0.92 °C,0.24 °C,0.16 °C,0.26 °C,-0.05 °C,0.15 °C,-0.06 °C,-0.18 °C
CCNC(=O)Nc1ccc(-c2nc3c(c(N4CCOC[C@@H]4C)n2)CCN(C2COC2)C3)cc1,0.46 °C,0.52 °C,0.25 °C,0.66 °C,0.02 °C,0.43 °C,-0.29 °C,0.42 °C,-0.02 °C,0.23 °C
CNC(=O)c1cc(COc2nnc(Nc3ccc(Cl)cc3)c3ccoc23)ccn1 [Telatinib],0.67 °C,0.92 °C,0.29 °C,0.36 °C,0.15 °C,0.85 °C,-0.38 °C,0.26 °C,0.08 °C,0.21 °C
C=CC(=O)N1CCN(CCCn2c(=O)c(-c3c(Cl)c(OC)cc(OC)c3Cl)cc3cnc(NC)nc32)CC1,0.19 °C,0.26 °C,0.4 °C,-0.37 °C,0.42 °C,0.28 °C,0.11 °C,0.23 °C,0.12 °C,0.46 °C
O=C(Nc1ccccc1C(=O)NC1CCCCNC1=O)c1cc2ccccc2s1 (stereo not given),-0.16 °C,1.09 °C,0.05 °C,0.44 °C,0.04 °C,0.32 °C,-0.76 °C,-0.09 °C,0.19 °C,-0.05 °C
CCN(CC)CCCC(C)Nc1nc(C)cc(Nc2ccc3nc(C)cc(N)c3c2)n1 (stereo not given),1.12 °C,1.02 °C,-0.35 °C,-0.26 °C,0.18 °C,0.15 °C,0.28 °C,1.07 °C,0.05 °C,0.12 °C
COc1cc2c(Oc3ccc(NC(=O)C4(C(=O)Nc5ccc(F)cc5)CC4)cc3F)ccnc2cc1OCCCN1CCOCC1,2.26 °C,3.47 °C,1.69 °C,-0.35 °C,1.69 °C,0.4 °C,0.45 °C,6.85 °C,0.19 °C,4.66 °C
COc1ccc(-c2ccc3ncc4c(c3c2)n(-c2ccc(N3CCNCC3)c(C(F)(F)F)c2)c(=O)n4C)cn1,1.5 °C,2.95 °C,0.97 °C,0.05 °C,2.59 °C,2.58 °C,0.22 °C,0.42 °C,-0.17 °C,4.2 °C
Oc1c(F)cc(-c2cnccc2-c2ccc(N3CCOCC3)cc2)cc1F,0.86 °C,0.33 °C,0.19 °C,0.41 °C,0.2 °C,0.65 °C,-0.24 °C,0 °C,0.36 °C,-0.22 °C
N#C/C(=C\c1ccc(O)c(O)c1)C(=O)NCc1ccccc1 [AG-490 (Tyrphostin B42)],2.63 °C,17.9 °C,0.93 °C,1.74 °C,1.27 °C,1.78 °C,-0.2 °C,1.08 °C,0.47 °C,0.46 °C
CCOc1cc(C(=O)N2CCC(N3CCN(C)CC3)CC2)ccc1Nc1ncc2c(n1)N(C1CCCC1)c1ccccc1C(=O)N2C,0.26 °C,0.37 °C,0.01 °C,-0.42 °C,0 °C,0.3 °C,-0.95 °C,0 °C,-0.1 °C,-0.46 °C
Cc1ncc(CCCN(C)C)cc1Nc1ncc2c(n1)-c1ccc(C(F)(F)F)cc1NC(=S)C2,0.62 °C,1.24 °C,-0.4 °C,0.18 °C,0.59 °C,0.78 °C,-0.18 °C,1.07 °C,0.38 °C,1.48 °C
COC(=O)N[C@@H](C)CNc1nccc(-c2cn(C(C)C)nc2-c2cc(Cl)cc(NS(C)(=O)=O)c2F)n1 [Encorafenib (LGX818)],0.41 °C,0.83 °C,0.1 °C,-0.12 °C,5.56 °C,0.28 °C,0.05 °C,0.2 °C,0.1 °C,0.5 °C
O=C(O)c1ccc2c(c1)nc(Nc1cccc(Cl)c1)c1ccncc12 [Silmitasertib (CX-4945)],0.84 °C,2.8 °C,1.54 °C,0.77 °C,2.7 °C,2.28 °C,6.15 °C,0.06 °C,0.3 °C,2.54 °C
CNC(=O)CN1CCC(Oc2cc3c(Nc4cccc(Cl)c4F)ncnc3cc2OC)CC1 [Sapitinib (AZD8931)],0.6 °C,0.72 °C,0.42 °C,-0.22 °C,0.2 °C,0.31 °C,0.43 °C,0.44 °C,-0.05 °C,0.01 °C

# Reference: the supplement of paper PMC9694430
